# Test results as given in PubChem BioAssay (NCATS).
# Unmarked numbers belong to inactive results. Inconclusive results are not listed. A call without a number means that no potency is given here. Active and inactive are the calls of the source. Unless noted, the call rests on the fitted dose curve; in most records, active means well fitted curve in the direction sought with a large enough effect; inconclusive means small, poorly fitted or top-dose-only effect, or another doubt; inactive means no such curve, though single readings can be large; an effect the other way counts as inactive or inconclusive.
# Assays:
# [1] = target: Lysosomal acid glucosylceramidase (Homo sapiens) (UniProt P04062); assay: Glucocerebrosidase-p2 (AID 348; in the data active means potency below about 10 µM; further: potency means the concentration at half of the fitted maximal effect); conditions: purified GBA, blue fluorogenic substrate, 40 min
# Lysosomal acid glucosylceramidase (Homo sapiens), sequence (P04062 whole entry, looked up): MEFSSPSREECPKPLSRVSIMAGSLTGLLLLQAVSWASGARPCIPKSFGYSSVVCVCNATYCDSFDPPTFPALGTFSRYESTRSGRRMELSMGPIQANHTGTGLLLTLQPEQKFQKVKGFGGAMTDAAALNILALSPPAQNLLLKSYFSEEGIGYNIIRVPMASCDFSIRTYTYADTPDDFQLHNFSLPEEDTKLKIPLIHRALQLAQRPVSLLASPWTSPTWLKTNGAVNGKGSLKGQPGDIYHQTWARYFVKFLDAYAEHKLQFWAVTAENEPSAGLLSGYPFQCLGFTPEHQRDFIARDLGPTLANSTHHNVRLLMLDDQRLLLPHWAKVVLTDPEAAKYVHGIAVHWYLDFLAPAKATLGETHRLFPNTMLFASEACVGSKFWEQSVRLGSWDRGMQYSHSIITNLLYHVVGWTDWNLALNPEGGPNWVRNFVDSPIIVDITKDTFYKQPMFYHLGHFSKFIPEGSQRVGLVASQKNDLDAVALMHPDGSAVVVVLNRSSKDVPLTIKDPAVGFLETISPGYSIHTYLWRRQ
# In short: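 Compounds titrated from 0.6 nM upwards against 0.2 nM enzyme in pH 5.9 citric acid/KH2PO4, taurocholate, tween-20; blue fluorogenic substrate 80 uM, 40 min room temperature, stopped and read Ex 365/Em 440 for AC50.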
# [2] = target: Cytochrome P450 1A2 (Homo sapiens) (UniProt P05177); assay: p450-cyp1a2 (AID 410; calls by dose curve; further: potency means the concentration at half of the fitted maximal effect); conditions: recombinant CYP1A2, luciferin-ME demethylation, luminescence; series mostly up to 57 µM
# Cytochrome P450 1A2 (Homo sapiens), sequence (P05177 whole entry, looked up): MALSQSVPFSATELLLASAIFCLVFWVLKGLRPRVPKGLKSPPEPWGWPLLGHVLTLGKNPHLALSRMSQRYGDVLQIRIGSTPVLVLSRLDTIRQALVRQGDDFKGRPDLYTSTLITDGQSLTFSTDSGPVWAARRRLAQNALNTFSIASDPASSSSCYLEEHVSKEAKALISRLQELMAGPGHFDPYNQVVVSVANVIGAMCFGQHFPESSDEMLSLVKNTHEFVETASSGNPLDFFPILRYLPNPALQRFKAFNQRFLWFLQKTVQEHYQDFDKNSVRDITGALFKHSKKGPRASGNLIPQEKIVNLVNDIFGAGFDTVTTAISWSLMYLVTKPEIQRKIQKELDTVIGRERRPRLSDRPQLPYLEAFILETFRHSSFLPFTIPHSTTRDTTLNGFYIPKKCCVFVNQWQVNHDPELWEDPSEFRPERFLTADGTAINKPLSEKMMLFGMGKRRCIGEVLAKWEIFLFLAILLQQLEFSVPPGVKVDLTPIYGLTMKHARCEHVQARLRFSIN
# In short: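 20nM CYP1A2 with 100uM Luciferin-ME (at Km) in 100mM KPO4; compound preincubated 10 min, NADPH regeneration added, 60 min at room temperature. Luciferin quantified by luminescence after detection reagent; normalized to 57 uM furafylline.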
# [3] = target: Glucocorticoid receptor (Homo sapiens) (UniProt P04150); assay: GR-GFP Redistribution (AID 450;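 active means compounds whose dose series gives a full or clear partial fitted curve of increased nuclear translocation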; further: potency means the concentration at half of the fitted maximal effect); conditions: U2OS GR-GFP nuclear translocation, laser cytometry, 2 h
# Glucocorticoid receptor (Homo sapiens), sequence (P04150 whole entry, looked up, the tested form may be a part): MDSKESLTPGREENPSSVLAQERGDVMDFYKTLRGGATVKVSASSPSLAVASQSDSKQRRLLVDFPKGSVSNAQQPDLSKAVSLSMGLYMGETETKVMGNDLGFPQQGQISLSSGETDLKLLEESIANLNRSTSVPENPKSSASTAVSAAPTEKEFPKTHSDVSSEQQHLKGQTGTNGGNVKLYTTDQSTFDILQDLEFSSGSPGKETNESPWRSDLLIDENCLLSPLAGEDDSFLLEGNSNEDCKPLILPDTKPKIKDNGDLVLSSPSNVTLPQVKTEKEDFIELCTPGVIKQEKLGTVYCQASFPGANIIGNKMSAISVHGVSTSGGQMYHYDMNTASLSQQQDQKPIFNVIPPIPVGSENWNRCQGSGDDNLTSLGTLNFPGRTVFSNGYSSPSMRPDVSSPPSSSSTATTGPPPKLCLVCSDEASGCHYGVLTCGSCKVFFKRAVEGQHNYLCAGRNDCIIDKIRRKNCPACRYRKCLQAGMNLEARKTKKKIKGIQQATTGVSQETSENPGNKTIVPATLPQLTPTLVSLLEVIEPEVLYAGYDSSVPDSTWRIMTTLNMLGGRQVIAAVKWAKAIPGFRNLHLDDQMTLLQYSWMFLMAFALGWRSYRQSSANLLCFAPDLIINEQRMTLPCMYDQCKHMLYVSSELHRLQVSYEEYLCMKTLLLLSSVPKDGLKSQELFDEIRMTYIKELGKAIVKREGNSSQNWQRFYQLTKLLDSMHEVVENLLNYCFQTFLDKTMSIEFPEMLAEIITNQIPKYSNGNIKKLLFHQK
# [4] = target: Glucocorticoid receptor (Homo sapiens) (UniProt P04150); assay: GR-EFC Redistribution (AID 451; calls by dose curve; further: potency means the concentration at half of the fitted maximal effect); conditions: CHO-K1 GR-EFC translocation, beta-gal luminescence, 2 h
# In short: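 CHO-K1 cells expressing nuclear EA and GR-ED fragments of b-gal; compounds titrated up to 46 uM final, 2 h at 37 C. GR nuclear translocation read as complemented b-gal luminescence after 1 h RT detection.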
# [5] = target: Mitogen-activated protein kinase 10 (Mus musculus) (UniProt Q61831); assay: JNK3 AlphaScreen Assay (AID 530; active means well fitted curve in either direction with a large enough effect, not every such curve was filed as active;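 further: kinase came from lysate of stimulated human HepG2 cells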; further: potency means the concentration at half of the fitted maximal effect;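 on activity change, negative = inhibition: signal reports phosphorylation of biotinylated GST-cJun 1-79 at Ser73 with 10 µM ATP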); conditions: JNK3 lysate, c-Jun phosphorylation; series mostly up to 57.1 µM
# In short: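 Pre-activated (IL-1β/TNFα) JNK3 in HepG2 lysates phosphorylates biotin-GST-cJun(1-79), 10 uM ATP; anti-phospho-cJun(Ser73) AlphaScreen read at room temperature, pH 7.6 Tris buffer. Compounds pre-incubated 15 min as titrations.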
# [6] = target: Cytochrome P450 2C9 (Homo sapiens) (UniProt P11712); assay: qHTS Assay for Inhibitors and Substrates of Cytochrome P450 2C9 (AID 883); conditions: recombinant CYP2C9, luciferin-H luminescence, 60 min; series mostly up to 57.1 µM; further: nearly all actives have a fitted effect of over 60% in size; further: potency means the concentration at half of the fitted maximal effect
# Cytochrome P450 2C9 (Homo sapiens), sequence (P11712 whole entry, looked up): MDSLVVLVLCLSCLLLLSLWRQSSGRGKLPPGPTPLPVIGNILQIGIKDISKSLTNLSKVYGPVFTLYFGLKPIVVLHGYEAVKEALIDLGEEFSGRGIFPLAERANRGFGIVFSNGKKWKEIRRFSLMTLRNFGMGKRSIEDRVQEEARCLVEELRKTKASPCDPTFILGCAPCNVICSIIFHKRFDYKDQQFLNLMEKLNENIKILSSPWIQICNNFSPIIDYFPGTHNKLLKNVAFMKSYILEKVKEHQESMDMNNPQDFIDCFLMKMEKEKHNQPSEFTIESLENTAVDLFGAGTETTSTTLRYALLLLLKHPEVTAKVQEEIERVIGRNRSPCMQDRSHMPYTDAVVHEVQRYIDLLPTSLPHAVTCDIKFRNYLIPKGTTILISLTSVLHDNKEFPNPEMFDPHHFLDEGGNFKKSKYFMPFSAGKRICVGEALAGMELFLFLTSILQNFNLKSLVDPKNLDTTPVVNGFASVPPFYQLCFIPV
# In short: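 Signal: luciferase luminescence reporting luciferin produced by CYP2C9. Conditions: 10nM enzyme, Luciferin-H 100uM at KM, 25mM KPO4, 37C, 60 min NADPH-driven reaction. Reference: 57uM sulphaphenazole as 100% inhibition.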
# [7] = qHTS Assay for Identification of Small Molecule Agonists for Hypoxia Response Element Signaling Pathway (AID 914; active means well fitted activation curve with a large enough effect in the signal ratio, with a control signal flat, not every such curve was filed as active; the % refers to the signal ratio; further: potency means the concentration at half of the fitted maximal effect); conditions: ME-180 HRE-bla reporter, beta-lactamase ratio, CoCl2, 17 h; activation: hits give high values
# In short: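 ME-180 cells carrying an HRE-driven beta-lactamase reporter were treated with compounds in a titration series plus an EC50 level of CoCl2 for 17 h at 37 degrees Celsius; CCF4 readout as the 460nm/530nm ratio gave AC50 values.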
# [8] = target: Dual specificity protein kinase CLK4 (Homo sapiens) (UniProt Q9HAZ1); assay: qHTS Assay for Inhibitors of CDC-like Kinase 4 (Kinase-Glo Assay) (AID 1770); conditions: recombinant Clk4, Kinase-Glo ATP depletion luminescence; series mostly up to 66.7 µM; further: nearly all actives have a fitted effect of over 65% in size; further: potency means the concentration at half of the fitted maximal effect
# Dual specificity protein kinase CLK4 (Homo sapiens), sequence (Q9HAZ1 whole entry, looked up): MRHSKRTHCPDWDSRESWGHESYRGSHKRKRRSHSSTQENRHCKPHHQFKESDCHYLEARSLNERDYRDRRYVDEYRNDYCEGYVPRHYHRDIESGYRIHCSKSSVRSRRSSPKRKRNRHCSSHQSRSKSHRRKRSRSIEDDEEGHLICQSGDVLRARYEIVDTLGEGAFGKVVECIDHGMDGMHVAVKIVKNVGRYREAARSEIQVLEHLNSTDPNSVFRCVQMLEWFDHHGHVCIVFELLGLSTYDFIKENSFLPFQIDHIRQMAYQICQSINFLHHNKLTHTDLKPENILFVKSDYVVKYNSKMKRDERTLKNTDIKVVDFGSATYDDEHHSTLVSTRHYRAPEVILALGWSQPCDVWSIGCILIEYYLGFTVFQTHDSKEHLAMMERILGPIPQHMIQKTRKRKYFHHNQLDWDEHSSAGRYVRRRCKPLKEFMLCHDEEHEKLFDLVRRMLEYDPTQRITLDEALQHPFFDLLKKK
# In short: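 Recombinant human Clk4 (25 nM) phosphorylated RS repeat peptide (100 uM) with 1 uM ATP in Tris pH 7.5/MgCl2/EGTA/DTT/Triton buffer for 4.5 h at room temperature. Residual ATP was quantified by Kinase-Glo luciferase luminescence.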
# [9] = target: Dual specificity protein kinase CLK4 (Homo sapiens) (UniProt Q9HAZ1); assay: qHTS Assay for Inhibitors of CDC-like Kinase 4 (ADP-Glo Assay) (AID 1771); conditions: recombinant CLK4, ADP-Glo luminescence; series mostly up to 80 µM; further: nearly all actives have a fitted effect of over 70% in size; further: potency means the concentration at half of the fitted maximal effect
# In short: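 25 nM Clk4 with 100 uM RS repeat peptide and 1 uM ATP (final) in buffer with 2 mM MgCl2, 0.5 mM EGTA, 2.5 mM DTT, 0.01% Triton X-100; 1 h at room temperature; ADP-Glo luminescence for ADP formed.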
# [10] = target: Dual specificity protein kinase CLK4 (Homo sapiens) (UniProt Q9HAZ1); assay: qHTS Assay for Inhibitors of CDC-like Kinase 4 (ADP-FP Assay) (AID 1795); conditions: Transcreener ADP fluorescence polarization; series mostly up to 50 µM; further: nearly all actives have a fitted effect of over 60% in size; further: potency means the concentration at half of the fitted maximal effect
# In short: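 Recombinant human Clk4 (6.25 nM) phosphorylated RS repeat peptide (100 uM) with 1 uM ATP in Tris pH 7.5/MgCl2/EGTA/DTT/Triton buffer for one hour. ADP was quantified by Transcreener competitive fluorescence polarization against an ADP calibration curve.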
# [11] = target: Ubiquitin carboxyl-terminal hydrolase 1 (Homo sapiens) (UniProt O94782); assay: Inhibitors of USP1/UAF1: Pilot qHTS (AID 504865); conditions: purified USP1/UAF1, Ub-rhodamine cleavage fluorescence; series mostly up to 54.9 µM; further: nearly all actives have a fitted effect of over 35% in size; further: potency means the concentration at half of the fitted maximal effect;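 on activity change, negative = inhibition: rhodamine fluorescence freed from ubiquitin-rhodamine substrate followed over time; top concentration of the series differs between compounds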
# Ubiquitin carboxyl-terminal hydrolase 1 (Homo sapiens), sequence (O94782 whole entry, looked up): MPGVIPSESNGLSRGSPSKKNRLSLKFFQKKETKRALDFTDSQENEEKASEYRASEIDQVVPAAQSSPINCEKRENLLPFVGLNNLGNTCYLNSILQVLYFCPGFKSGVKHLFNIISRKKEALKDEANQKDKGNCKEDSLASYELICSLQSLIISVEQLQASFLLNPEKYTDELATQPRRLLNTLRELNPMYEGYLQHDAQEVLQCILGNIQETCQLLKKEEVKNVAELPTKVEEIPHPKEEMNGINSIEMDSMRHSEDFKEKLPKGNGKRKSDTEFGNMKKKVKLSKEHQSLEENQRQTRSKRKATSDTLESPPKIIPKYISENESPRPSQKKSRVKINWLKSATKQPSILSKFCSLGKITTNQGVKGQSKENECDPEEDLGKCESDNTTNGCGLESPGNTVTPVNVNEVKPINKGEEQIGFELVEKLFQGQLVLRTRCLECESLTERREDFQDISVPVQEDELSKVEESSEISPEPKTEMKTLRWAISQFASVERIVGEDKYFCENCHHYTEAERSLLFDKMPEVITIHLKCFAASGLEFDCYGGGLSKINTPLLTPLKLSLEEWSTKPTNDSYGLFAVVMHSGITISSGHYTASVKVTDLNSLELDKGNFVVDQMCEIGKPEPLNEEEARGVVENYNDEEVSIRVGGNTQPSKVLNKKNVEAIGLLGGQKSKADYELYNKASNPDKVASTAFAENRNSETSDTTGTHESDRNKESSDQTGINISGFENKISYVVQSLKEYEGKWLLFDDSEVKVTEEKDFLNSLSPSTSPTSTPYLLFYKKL
# In short: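 USP1/UAF1 complex (1nM) preincubated with compound 15 min at room temperature, then Ub-Rho substrate (150nM final) added. Fluorescence read kinetically at 480/540 nm, 6 reads every 60 seconds. Buffer: 50mM HEPES pH 7.8, 0.5mM EDTA, 0.1 mg/ml BSA, 1mM TCEP, 0.01% Tween-20.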
# [12] = Primary qHTS for small molecule stabilizers of the endoplasmic reticulum resident proteome: Secreted ER Calcium Modulated Protein (SERCaMP) assay (AID 1508630); conditions: SH-SY5Y GLuc-SERCaMP (Gaussia luciferase released on ER calcium loss) secretion, thapsigargin, luminescence; series mostly up to 38.4 µM
# In short: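 GLuc-SERCaMP-expressing SH-SY5Y cells, pretreated 16 h with compound, are challenged with thapsigargin to empty ER calcium stores; after 4 h, coelenterazine is added directly to the medium and luminescence is imaged.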
# [13] = Stat Signaling Pathway (AID 446; active means well fitted curve in either direction with a large enough effect, not every such curve was filed as active;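 further: ME-180 cervical cancer cells given 40 pM IL-6 alongside compound; SIE-controlled beta-lactamase reporter measured as 460/530 nm FRET emission ratio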); conditions: ME-180 SIE beta-lactamase reporter, IL-6 stimulated, 5 h; at 7.69 µM (top of the series) unless noted
# In short: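 IL-6/STAT signaling read in ME-180 cells via an SIE beta-lactamase reporter. Stimulus was 40 pM IL-6 (its AC50) for 5 hrs, so both activation and inhibition register.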
# [14] = target: 3',5'-cyclic-AMP phosphodiesterase 4B (Homo sapiens) (UniProt Q07343); assay: qHTS Assay for Inhibitors of PDE-IV (AID 607; active means well fitted activation curve with a large enough effect in the main read-out, with a control signal flat, not every such curve was filed as active); conditions: HEK293 ACTOne CNG channel cells, membrane potential fluorescence; series mostly up to 22.9 µM
# 3',5'-cyclic-AMP phosphodiesterase 4B (Homo sapiens), sequence (Q07343 whole entry, looked up): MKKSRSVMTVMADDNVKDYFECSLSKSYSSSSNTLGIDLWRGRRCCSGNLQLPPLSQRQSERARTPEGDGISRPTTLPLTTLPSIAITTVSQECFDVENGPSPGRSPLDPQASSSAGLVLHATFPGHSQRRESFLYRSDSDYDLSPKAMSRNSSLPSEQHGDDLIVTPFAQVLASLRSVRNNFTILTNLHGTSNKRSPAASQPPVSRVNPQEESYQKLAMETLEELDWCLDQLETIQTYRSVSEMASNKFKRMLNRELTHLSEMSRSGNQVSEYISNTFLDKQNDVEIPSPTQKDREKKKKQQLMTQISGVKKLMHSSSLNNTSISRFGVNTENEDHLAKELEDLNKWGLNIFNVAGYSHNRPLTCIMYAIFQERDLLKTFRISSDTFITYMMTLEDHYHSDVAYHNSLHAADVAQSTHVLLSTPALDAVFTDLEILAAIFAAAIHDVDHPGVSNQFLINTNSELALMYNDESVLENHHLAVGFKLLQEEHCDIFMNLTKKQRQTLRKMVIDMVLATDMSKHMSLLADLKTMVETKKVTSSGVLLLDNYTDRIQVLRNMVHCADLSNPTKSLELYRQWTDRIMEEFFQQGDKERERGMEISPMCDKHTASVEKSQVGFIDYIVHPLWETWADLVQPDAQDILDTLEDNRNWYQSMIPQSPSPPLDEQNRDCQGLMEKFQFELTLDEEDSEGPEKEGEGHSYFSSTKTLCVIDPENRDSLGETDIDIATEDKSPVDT
# In short: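 Live HEK293 cells with a modified cyclic nucleotide-gated (CNG) channel report intracellular cAMP via membrane-potential dye fluorescence (ex 535/em 590 nm). Endogenous PDE-IV was targeted. Compounds were tested at up to 22.9 uM final; RO 20-1724 100 uM served as control.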
# [15] = target: Cytochrome P450 3A4 (Homo sapiens) (UniProt P08684); assay: qHTS Assay for Activators of Cytochrome P450 3A4 (AID 885); conditions: recombinant CYP3A4, Luciferin-PPXE luminescence, 60 min; series mostly up to 57.1 µM; further: nearly all actives have a fitted effect of over 65% in size
# Cytochrome P450 3A4 (Homo sapiens), sequence (P08684 whole entry, looked up): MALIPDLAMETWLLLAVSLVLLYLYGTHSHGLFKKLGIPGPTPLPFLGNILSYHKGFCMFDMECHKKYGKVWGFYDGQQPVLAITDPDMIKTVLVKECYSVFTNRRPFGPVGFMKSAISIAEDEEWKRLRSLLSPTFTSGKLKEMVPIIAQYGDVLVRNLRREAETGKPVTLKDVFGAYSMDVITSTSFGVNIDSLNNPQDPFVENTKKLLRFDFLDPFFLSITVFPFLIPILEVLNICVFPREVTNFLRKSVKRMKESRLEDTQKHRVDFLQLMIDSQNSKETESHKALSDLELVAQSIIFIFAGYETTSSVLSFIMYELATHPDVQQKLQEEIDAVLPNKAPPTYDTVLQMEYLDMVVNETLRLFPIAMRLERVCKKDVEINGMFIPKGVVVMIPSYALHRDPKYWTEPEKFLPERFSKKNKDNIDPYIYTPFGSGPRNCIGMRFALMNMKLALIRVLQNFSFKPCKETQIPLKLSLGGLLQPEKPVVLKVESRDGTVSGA
# In short: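 Quantitative HTS format: compounds preincubated with 20nM human CYP3A4 and Luciferin-PPXE substrate at KM, reaction started by NADPH regeneration, stopped after 60 min, luciferase luminescence read 20 min later.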
# [16] = target: Cytochrome P450 3A4 (Homo sapiens) (UniProt P08684); assay: qHTS Assay for Inhibitors and Substrates of Cytochrome P450 3A4 (AID 884); conditions: recombinant CYP3A4, Luciferin-PPXE luminescence; series mostly up to 57.1 µM; further: potency means the concentration at half of the fitted maximal effect; nearly all actives have a fitted effect of over 50% in size
# In short: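 20 nM human CYP3A4 with 25 uM Luciferin-PPXE (at KM) in 200 mM KPO4, preincubated 10 min with compound; NADPH regeneration started a 60 min RT reaction. Luciferin detected by luminescence, normalized to 57 uM ketoconazole as full inhibition.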
# [17] = target: Cytochrome P450 2D6 (Homo sapiens) (UniProt P10635); assay: qHTS Assay for Inhibitors and Substrates of Cytochrome P450 2D6 (AID 891); conditions: recombinant CYP2D6, luciferin-ME EGE luminescence; series mostly up to 57.1 µM; further: potency means the concentration at half of the fitted maximal effect; nearly all actives have a fitted effect of over 60% in size
# In short: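 Human CYP2D6 (5 nM) with 30 uM Luciferin-ME EGE (at Km) in 100 mM KPO4, compound preincubated 10 min, then NADPH regeneration system for 60 min at room temperature. Luciferin read by luminescence; normalized to 1.43 uM quinidine.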
# [18] = target: Cytochrome P450 2C19 (Homo sapiens) (UniProt P33261); assay: qHTS Assay for Inhibitors and Substrates of Cytochrome P450 2C19 (AID 899); conditions: recombinant CYP2C19, luciferin-H EGE luminescence; series mostly up to 57.1 µM; further: potency means the concentration at half of the fitted maximal effect; nearly all actives have a fitted effect of over 60% in size
# In short: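 Signal comes from luciferase acting on luciferin released by CYP2C19-mediated hydroxylation of Luciferin-H EGE, 10uM (KM). Assay mix: 5nM enzyme, 50mM KPO4; 60 min at 37C with NADPH regeneration. Data normalized against 57uM ketoconazole.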
# [19] = AP1 Signaling Pathway (AID 357; active means well fitted curve in either direction with a large enough effect, not every such curve was filed as active); conditions: ME-180 (cervical carcinoma) AP-1-bla reporter, EGF-induced, beta-lactamase ratio, 5 h; at 7.69 µM (top of the series) unless noted
# In short: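 AP-1-bla ME-180 cells with beta-lactamase reporter under AP-1 response element, stimulated with EC50 EGF; compounds titrated, 5 hours at 37 degrees Celsius. CCF4 read at 460/530 nm ratio; positive and negative modulators judged by AC50.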
# [20] = NFAT Signaling Pathway (AID 444; active means well fitted curve in either direction with a large enough effect, not every such curve was filed as active;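 further: carbachol stimulus at about its EC50 of 1 µM final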); conditions: Jurkat NFAT-bla M1, carbachol, beta-lactamase ratio, 5 h; at 7.69 µM (top of the series) unless noted
# In short: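 Jurkat cells with NFAT-driven β-lactamase reporter and co-expressed M1 receptor, stimulated with carbachol (final 1 uM, ~EC50), compound titration, 5 h at 37 °C. CCF4 loaded 1 h at RT; 460/530 nm ratio gave %activity and AC50.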
Structure (SMILES),Potency [1] [µM],Potency [2],Potency [3] [µM],Potency [4] [µM],Potency [5],Potency [6],Potency [7],Potency [8],Potency [9],Potency [10],Potency [11],outcome [12],"activity, negative = inhibition [13]",Potency [14],Potency [15],Potency [16],Potency [17],Potency [18],"activity change, negative = inhibition [19] [%]","activity change, negative = inhibition [20] [%]"
CCNc1ncc2nc(-c3ccc(OC)cc3)c(=O)n(Cc3ccc(F)cc3)c2n1,> 11.4,inactive,> 9.22,> 46,inactive,inactive,1.26 µM (active),inactive,inactive,inactive,inactive,inactive,–,–,–,–,–,–,–,–
COc1cccc(Cn2c(=O)c(-c3cccs3)nc3cnc(N4CCNCC4)nc32)c1,> 11.4,15.8 µM (active),> 9.22,> 46,3.98 µM [activator] (active),–,–,inactive,inactive,inactive,inactive,inactive,114% [activator] (active),inactive,inactive,–,–,–,–,–
COc1ccc2[nH]cc(CCNc3ncnc4ccc(-c5c(C)noc5C)cc34)c2c1,> 11.4,7.94 µM (active),> 46,> 46,inactive,–,–,7.94 µM (active),5.01 µM (active),3.98 µM (active),inactive,inactive,–,inactive,inactive,3.16 µM (active),6.31 µM (active),3.98 µM (active),–,–
CCNc1ncc2nc(-c3ccc(Cl)cc3)c(=O)n(Cc3cccc(OC)c3)c2n1,> 11.4,inactive,> 9.22,> 46,inactive,–,0.316 µM (active),inactive,inactive,inactive,inactive,inactive,–,inactive,–,–,–,–,–,–
O=c1c(-c2cc(F)cc(F)c2)nc2cnc(N3CCNCC3)nc2n1Cc1ccc(F)cc1,> 11.4,–,> 9.22,> 46,inactive,–,–,inactive,inactive,inactive,–,inactive,–,inactive,–,–,–,–,–,–
COc1ccc(CNc2nc(-c3cccc(NS(C)(=O)=O)c3)nc3ccccc23)c(OC)c1,–,15.8 µM (active),–,> 46,inactive,0.158 µM (active),–,inactive,inactive,inactive,inactive,inactive,–,–,inactive,2.51 µM (active),–,–,–,–
CCNc1ncc2nc(-c3cccc(C#N)c3)c(=O)n(Cc3cccc(OC)c3)c2n1,–,–,> 9.22,> 46,inactive,–,–,inactive,inactive,inactive,inactive,inactive,-8.97%,inactive,–,–,–,–,-6.16,-14.9
COc1ccc(-n2c(=O)c(CCc3ccccc3)nc3cnc(N4CCOCC4)nc32)cc1,–,15.8 µM (active),> 9.22,> 46,inactive,–,–,inactive,inactive,inactive,inactive,inactive,-13.2%,inactive,inactive,–,–,–,-17,-7.5
O=c1c(-c2cccc(Cl)c2)nc2cncnc2n1-c1ccccc1,–,2 µM (active),> 9.22,> 46,inactive,–,–,inactive,inactive,inactive,inactive,inactive,0.546%,–,inactive,–,–,–,-18.9,9.76
CN(C)c1ncc2nc(-c3cc(F)cc(F)c3)c(=O)n(Cc3ccc(F)cc3)c2n1,–,inactive,> 46,> 46,inactive,inactive,3.16 µM (active),inactive,inactive,inactive,inactive,inactive,–,inactive,inactive,–,–,–,–,–
Cc1ccccc1-c1ccc2ncnc(NCc3cccnc3)c2c1,–,0.251 µM (active),–,> 46,inactive,0.794 µM (active),–,14.1 µM (active),11.2 µM (active),11.2 µM (active),inactive,inactive,-11%,inactive,inactive,1.58 µM (active),2 µM (active),1.58 µM (active),-2.6,2.06
Clc1ccccc1-c1nccc(NCc2ccccc2)n1,–,3.16 µM (active),> 46,> 46,inactive,–,–,inactive,inactive,inactive,28.2 µM (active),inactive,-6.25%,–,–,–,–,–,12.5,10.7
CN1CCN(c2ncc3nc(-c4cn(C)c5ccccc45)c(=O)n(-c4ccccc4)c3n2)CC1,–,15.8 µM (active),–,> 46,inactive,–,–,inactive,inactive,inactive,–,inactive,4.99%,inactive,inactive,–,–,–,2.43,20
